Compound activity deposited in PubChem BioAssay by Broad Institute.
Vif imaging: inhibitors of HIV Vif; HEK293T cells, Vif self-association by quenched fluorescence, imaging, 24 h; inhibition, % at 7.49 µM; 340,000 tested, 0.35% active; in the data active means inhibition above about 50%, passing the limit was not always enough; inconclusive means no clear call, values can overlap the other calls; inactive means below about 31%
HSF1 inhib: HSF1 inhibition; NIH3T3-HGL HSE-luciferase, MG132-induced, luminescence 8 h; stronger effect = lower value; activity change, negative = inhibition, % at 7.5 µM (by protocol); 300,000 tested, 0.77% active;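 active means more than half of replicate wells show activity change below -50%, luminescence cut by over half; inconclusive means some wells, but at most half, below -50%; inactive means no replicate well below -50%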;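 further: luciferase reports HSF-1 transcriptional activity via heat shock element; 0% = median of DMSO wells and -100% = zero luminescence signal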
HSF1 activator: increases HSF-1 driven luciferase reporter signal. 300,000 tested, 1.7% active. activation, % at 9 µM. NIH3T3-HGL HSF-1 luciferase reporter, MG132, 8 h; 100% = twice DMSO control signal;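 active means mean replicate activation of at least 50% with a set share of replicates each reaching 50%; inconclusive means only one of those two conditions met; inactive means mean below 50% and too few replicates reaching it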;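 further: 0% = median of the neutral control wells and 100% = twice that signal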
esBAF inh: inhibitors of esBAF chromatin remodeling in mouse ES cells. Bmi1-luciferase knock-in reporter, 24 h; 100% = twice the neutral-well signal. reporter increase, % at 12.5 µM. 350,000 tested, 2% active; in the data active means activation above about 40%; inconclusive means no clear call, values can overlap the other calls;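 further: 0% = median of the plate's neutral control wells and 100% = double that signal; a rise in the Bmi1 reporter signal indicates esBAF inhibition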
* marks the source's active call; other numbers are inactive results. Shown are actives, neighbours in structure and some others; about 3.4% of the full set was active somewhere.

Cc1cccc(NC(=O)c2cc(-c3cc(C)c(C)cc3O)n[nH]2)c1 was read as Vif imaging -4.2, HSF1 inhib -1.2, HSF1 activator -9.9 and esBAF inh 70.1*.
`CS(=O)(=O)Nc1ccc2c(c1)[C@H]1C[C@@H](CC(=O)NCc3ccccc3F)O[C@@H](CO)[C@H]1O2` gave esBAF inh -2.5.
For O=C(Nc1ccc(-c2nc3ccccc3o2)cc1)c1cccnc1 the results were HSF1 inhib 22.7, HSF1 activator 55.0* and esBAF inh 50.1*.
COc1ccc(/C=N/Nc2nc3ccccc3[nH]2)c(OC)c1OC was read as Vif imaging 0.2, HSF1 inhib 110.2, HSF1 activator 108.2* and esBAF inh -16.5.
CCCCN1C=CC(=C2C(=O)c3ccccc3C2=O)C=C1 was read as Vif imaging -7.3, HSF1 inhib -82.5*, HSF1 activator -86.7 and esBAF inh -86.8.
`Cc1noc(C)c1NC(=O)N(C)C[C@@H]1Oc2ccc(NC(=O)Nc3cccc4ccccc34)cc2C(=O)N([C@@H](C)CO)C[C@@H]1C` gave esBAF inh -1.6.
For C[C@@H]1CN([C@H](C)CO)C(=O)c2cccc(N(C)C)c2O[C@@H]1CN(C)C(=O)Nc1cccc2ccccc12 the results were esBAF inh 0.9.
Screening Cc1ccc(C(=O)NC2CCC(C)CC2)o1 (centres undefined) returned Vif imaging 5.7, HSF1 inhib 1.1, HSF1 activator 16.8 and esBAF inh 54.6*.
`CCOC(=O)C1CCCN(C(=O)CCc2nnc(-c3ccc(C(C)=O)s3)o2)C1` (centres undefined) gave Vif imaging 7.2, HSF1 inhib 24.9, HSF1 activator 35.0 and esBAF inh 70.9*.
For CSc1ncccc1C(=O)OCC(=O)c1ccc(C)s1 the results were Vif imaging 25.8 and esBAF inh 57.6*.
C/C=C/c1ccc2c(c1)O[C@H](CN(C)C(=O)C1CCCCC1)[C@H](C)CN([C@@H](C)CO)S2(=O)=O was read as esBAF inh -11.5.
`COc1cccc(-c2ccc([C@H]3[C@@H](CO)N4CCCCN(Cc5cncnc5)C[C@H]34)cc2)c1` gave esBAF inh -2.3.
`O=C(C[C@H]1CC[C@@H](NC(=O)Nc2cc(F)ccc2F)[C@@H](CO)O1)NCc1ccc2c(c1)OCO2` gave esBAF inh -0.2.
Screening COc1ccc(C(=O)NCCSC2CCCCC2)cc1 returned Vif imaging -1.2, HSF1 inhib 9.3 and HSF1 activator 51.2*.
For O=C(NC(=S)Nc1ccc(CN2CCOCC2)cc1)c1ccc([N+](=O)[O-])cc1 the results were Vif imaging -0.8, HSF1 inhib -7.5 and HSF1 activator -3.8.
For Cc1[nH]c2ccccc2c1/C=N/Nc1nc2ccccc2[nH]1 the results were Vif imaging -2.1, HSF1 inhib 336.5 and HSF1 activator 402.5*.
`CNC[C@H]1Oc2c(NC(=O)NC3CCCCC3)cccc2C(=O)N([C@H](C)CO)C[C@H]1C` gave esBAF inh 4.9.
For Cc1nnc(SCc2nc3ccccc3s2)n1-c1ccccc1 the results were Vif imaging -6.0, HSF1 inhib 6.9, HSF1 activator 12.4 and esBAF inh 72.0*.
Screening Cc1noc(C)c1NC(=O)Nc1ccc2c(c1)C(=O)N([C@@H](C)CO)C[C@@H](C)[C@@H](CN(C)Cc1ccc(C(=O)O)cc1)O2 returned esBAF inh 2.9.
For COc1ccc(C=C(C#N)c2ccc(OC)cc2)cc1 the results were Vif imaging -1.0 and esBAF inh 55.4*.
C/C=C/c1cnc2c(c1)C(=O)N([C@H](C)CO)C[C@@H](C)[C@@H](CN(C)C(=O)Nc1c(C)noc1C)O2 was read as esBAF inh 2.2.
Screening Cc1ccc(C(=O)NCCN2CCN(C(=O)c3ccc(C)c(C)c3)CC2)cc1C returned Vif imaging -0.8, HSF1 inhib -7.7, HSF1 activator -9.0 and esBAF inh -8.0.
Screening CCCN1C[C@H](C)[C@H](OC)CN(C)C(=O)c2cc(NS(=O)(=O)CC)ccc2OC[C@H]1C returned esBAF inh 1.7.
Screening Cc1cccc(NC(=S)NC(=O)c2ccc(Br)o2)c1C returned Vif imaging -11.0, HSF1 inhib 44.0 and HSF1 activator 91.9*.
`CC(=O)N[C@H]1CC[C@H](CC(=O)NCc2ccc(Cl)cc2)O[C@@H]1CO` gave esBAF inh 4.1.
`COc1cc2c(OC(C)=O)c3c(c(-c4ccc5c(c4)OCO5)c2cc1OC)C(=O)OC3` gave Vif imaging 172.9*, HSF1 inhib -11.9, HSF1 activator -11.9 and esBAF inh -32.0.
